USP10 block – blocks human USP10 ubiquitin-rhodamine cleavage; Q14694; hit rate 1.1% among 47,000; purified USP10, Ub-rhodamine fluorescence, 60 min; inhibition, % at 20 µM
USP30 inh – inhibitors of human USP30 deubiquitinase; Q70CQ3; purified USP30, Ub-rhodamine cleavage fluorescence; inhibition, % at 25 µM; hit rate 5.3% among 47,000
USP17 block – inhibitors of human USP17 deubiquitinase. inhibition, % at 50 µM. hit rate 6.5% among 47,000. purified USP17, Ub-rhodamine cleavage fluorescence, 3 h. A8MUK1
USP8 inh – human USP8 deubiquitinase inhibition; P40818; purified USP8, Ub-rhodamine cleavage fluorescence, 30 min; inhibition, % at 20 µM; hit rate 4.2% among 47,000
Target sequence (P40818 whole entry, looked up): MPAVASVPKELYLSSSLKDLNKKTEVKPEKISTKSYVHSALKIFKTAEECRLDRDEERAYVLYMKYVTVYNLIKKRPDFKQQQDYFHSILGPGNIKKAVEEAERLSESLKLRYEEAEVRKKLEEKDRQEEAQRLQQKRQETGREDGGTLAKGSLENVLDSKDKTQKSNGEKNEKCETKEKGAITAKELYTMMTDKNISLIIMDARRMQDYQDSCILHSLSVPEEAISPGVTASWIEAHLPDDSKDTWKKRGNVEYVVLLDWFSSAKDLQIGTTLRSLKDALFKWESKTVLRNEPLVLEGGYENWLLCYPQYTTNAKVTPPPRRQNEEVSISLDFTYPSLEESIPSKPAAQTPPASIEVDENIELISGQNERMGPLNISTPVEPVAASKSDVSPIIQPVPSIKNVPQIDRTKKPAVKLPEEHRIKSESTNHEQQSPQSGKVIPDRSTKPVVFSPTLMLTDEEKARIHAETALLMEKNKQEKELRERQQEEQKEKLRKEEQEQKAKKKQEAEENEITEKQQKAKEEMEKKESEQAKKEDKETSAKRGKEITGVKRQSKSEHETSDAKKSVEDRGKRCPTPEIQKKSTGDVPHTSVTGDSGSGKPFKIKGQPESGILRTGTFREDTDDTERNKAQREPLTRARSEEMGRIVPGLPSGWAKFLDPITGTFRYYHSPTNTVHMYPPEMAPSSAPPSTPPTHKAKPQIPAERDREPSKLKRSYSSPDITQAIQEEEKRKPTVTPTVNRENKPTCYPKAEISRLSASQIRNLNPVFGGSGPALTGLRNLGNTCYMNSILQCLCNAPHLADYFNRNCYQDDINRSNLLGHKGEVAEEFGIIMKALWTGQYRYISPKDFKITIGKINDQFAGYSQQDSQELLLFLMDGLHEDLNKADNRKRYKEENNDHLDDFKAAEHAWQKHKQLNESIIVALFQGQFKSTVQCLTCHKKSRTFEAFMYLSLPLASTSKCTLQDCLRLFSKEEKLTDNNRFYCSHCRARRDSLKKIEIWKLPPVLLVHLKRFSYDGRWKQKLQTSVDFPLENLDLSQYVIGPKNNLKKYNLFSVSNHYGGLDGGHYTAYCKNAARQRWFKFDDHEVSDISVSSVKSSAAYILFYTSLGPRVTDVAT
USP28 inh – inhibitors of human USP28 deubiquitinase | Q96RU2 | purified USP28, Ub-rhodamine cleavage fluorescence, 30 min | inhibition, % at 25 µM | hit rate 3% among 47,000 | AID 1645857
An asterisk follows results filed as active; i = inactive; / = no result shown. Most compounds without a hit are left out; they make up all but 14% or so of the library. Cut-off read from the data, not from the text of the source: active = inhibition above about 30%; inactive = the rest.

SMILES | USP10 block | USP30 inh | USP17 block | USP8 inh | USP28 inh
COc1ccc(OCC(=O)NCc2ccc(-c3ncncc3-c3cc(C)no3)cc2)cc1 | 1 | 13 | 9 | 1 | 5
CCc1ccccc1NC(=O)CSc1nnc(-c2cnccn2)n1Cc1ccco1 | -2 | 27 | 1 | 8 | 10
COCCNC(=O)C1CCN(S(=O)(=O)c2ccc3c(c2)CCCC3)CC1 | 0 | -2 | -14 | -9 | -9
Cc1cnc(C(=O)N2CCCC(c3ncc(Cc4ccc(F)cc4)o3)C2)cn1 (configuration not stated) | 0 | 31* | 6 | 17 | 14
CCOc1ccc(-c2cc3nc(C4CCN(C(=O)OC(C)(C)C)CC4)c(C(=O)Nc4cc(F)ccc4F)cn3n2)cc1 | 2 | -8 | 46* | 56* | 10
O=C(CSc1nc2ccsc2c(=O)n1Cc1ccccc1)Nc1ccccc1C(F)(F)F | 3 | / | 55* | -1 | /
CC1=C(C(=O)Nc2c(C)cc(C)cc2C)C2(CCC(C)CC2)OC1=O (configuration not stated) | -1 | -14 | 34* | -10 | -8
COc1ccc(-c2nnc(SCc3ccccc3C#N)o2)c(OC)c1 | 1 | 50* | 25 | 13 | 14
Cc1c(C#N)c2ccccc2n1CC(=O)NC1CCCCCC1 | 0 | 10 | -13 | -19 | -6
Cc1cc(C)n2nc(C(=O)Nc3ccc(C)c(S(=O)(=O)N4CCCCCC4)c3)nc2n1 | 0 | -4 | 0 | 3 | -2
Cc1ccc(C(=O)N2CCc3cc(-c4nc(NC(=O)CN5CCCC5)sc4C)ccc32)cc1 | 2 | -5 | -1 | -1 | 3
Cc1sc(NC(=O)/C=C/c2ccco2)nc1-c1ccccc1 | 4 | 1 | 11 | 0 | 54*
CCc1nccn1Cc1noc(-c2ccc3c(c2)OCO3)n1 | 1 | 25 | 18 | 18 | 48*
Cc1cc2c(cc1CCc1cc3c(cc1C)OCO3)OCO2 | 3 | 0 | 0 | -6 | -2
CSc1ccc(C(=O)Nc2nc(-c3ccncc3)cs2)cc1 | 1 | 5 | 24 | 44* | 7
Cc1ccc(N2CC(c3nc4ccccc4n3CCCCOc3ccccc3)CC2=O)cc1 (configuration not stated) | 11 | 52* | 17 | 5 | 22
COc1ccc(N(CC(=O)Nc2ccc(OC)c(OC)c2)S(=O)(=O)c2c(C)nn(C)c2C)cc1 | 3 | 41* | 23 | -12 | 4
O=C(NCc1ccco1)c1nnn(Cc2ccccc2Cl)c1-n1cccc1 | -12 | -115 | 33* | 25 | 6
CCOc1ccc(NC(=O)COc2cccc3c2CCN(CC)C3=O)cc1 | 3 | -1 | -1 | -5 | 75*
Cc1nnc(SCC(=O)Nc2ccc3[nH]c(=O)[nH]c3c2)n1-c1ccccc1 | -7 | -13 | 34* | -33 | 2
Cc1ccc(NC(=O)c2cc(-c3cccnc3)n(-c3ccccc3)n2)nc1 | 2 | 51* | 32* | 17 | 16
Cn1c(=O)c2c(nc(CN(Cc3ccccc3)Cc3ccccc3)n2CC(O)CO)n(C)c1=O (configuration not stated) | 0 | 21 | -3 | 5 | 1
Cc1cccc(NC(=O)Cn2c(N3CCOCC3)nc(C)cc2=O)c1 | 0 | 1 | -1 | 0 | -11
O=C(c1ccccc1F)N1CCC(c2[nH]nc3nccnc23)CC1 | 4 | 35* | 17 | 1 | 19
Cc1ccc(CN2CC[C@@H]3[C@H]2C(=O)NC[C@H](CCC(=O)N2CCOCC2)N3C)cc1 | -1 | -13 | -37 | 12 | 9
SMILES | USP10 block | USP30 inh | USP17 block | USP8 inh | USP28 inh
COc1cccc(C2CC(=O)Nc3n[nH]c(C)c32)c1OCc1ccccc1C (configuration not stated) | 6 | 34* | 5 | -2 | 9
O=C(CSc1nnc(NC(=O)c2ccc([N+](=O)[O-])cc2)s1)Nc1ccc(Br)cc1 | 25 | 33* | 19 | -9 | 13
Cc1ccc(NC(=O)Nc2cccn3nc(C)nc23)cc1 | 1 | 14 | 1 | 3 | 47*
O=C(COc1ccc2c3c(c(=O)oc2c1)CCC3)Nc1ccccc1N1CCOCC1 | 0 | -16 | 0 | 0 | -10
N#Cc1ccc(OCC(=O)Nc2ccccc2Oc2ccccc2)cc1 | 6 | -10 | 11 | 6 | 0
Cc1nccn1CCCNC(=O)c1ccn(-c2ccccc2Cl)n1 | 1 | / | 5 | -2 | /
Cc1cc(C)c(NC(=O)Cn2c(=O)n(Cc3ccccc3)c(=O)c3nn(C)cc32)c(C)c1 | 1 | 85* | 68* | 41* | 64*
COc1ccc(-c2noc(-c3nnn(-c4ccccc4C(F)(F)F)c3C)n2)cc1OC | 2 | 5 | 15 | 4 | 2
Cc1ccc(NC(=O)c2nc3ccccc3nc2N2CCN(C)CC2)cc1 | -2 | 22 | 4 | 19 | 5
Cc1cccc(-n2nc(C)c3c2NC(=O)CC3C(=O)c2cc3ccccc3o2)c1C (configuration not stated) | -1 | -3 | -14 | -17 | 14
Cc1ccc(S(=O)(=O)N2Cc3ccccc3CC2C(=O)Nc2cccc(O)c2)cc1 (configuration not stated) | 8 | 6 | 14 | 4 | 29
N#Cc1ccccc1Cn1c(=O)n(CCC(=O)N2CC=C(c3ccccc3)CC2)c(=O)c2ccccc21 | 10 | 25 | 0 | 12 | 14
C[C@@H]1C[C@@H]2C[C@@H](O)CC(O)=C2C(=O)O1 | 1 | 17 | -7 | 0 | -2
COc1ccc(NC(=O)COc2cccc3c2CCNC3=O)cc1OC | 1 | 9 | 19 | 0 | 9
C=C(C)Cn1c(N2CCC(Cc3ccccc3)CC2)nc2c1c(=O)[nH]c(=O)n2C | 5 | 37* | 30 | -4 | 9
COc1cccc(NC(=O)CSc2ncnc3c2sc2nc(C(C)C)c4c(c23)CC(C)(C)OC4)c1 | 0 | / | -4 | 1 | /
Cc1ccc(CNCc2cccn2-c2nnc(N3CCOCC3)s2)o1 | -6 | -118 | 14 | -8 | -20
O=C(O)c1nccnc1C(=O)N1CCc2ccccc2C1 | 16 | 8 | 78* | 91* | 46*
COc1ccc(C2CC(=O)Nc3ccc4ccccc4c32)c(OC)c1OC (configuration not stated) | 3 | 68* | 37* | 7 | 7
CNc1cc(C2CCCN(C(=O)c3cc(C4CC4)on3)C2)ccn1 (configuration not stated) | -1 | -24 | -17 | 1 | -10
Cc1cc(-c2csc(N)n2)c(C)n1Cc1cccs1 | -7 | i | -173 | -95 | -225
Cc1ccc(NC(=O)C2CCC(CNS(=O)(=O)c3ccc4c(c3)C(C)(C)C(=O)N4C)CC2)cc1C (configuration not stated) | 0 | -36 | -9 | -34 | 13
Cc1cccc(NC(=O)c2noc3c2CCc2sccc2-3)n1 | 6 | 22 | 65* | 94* | 15
COc1ccc(N(Cc2ccno2)S(=O)(=O)c2ccccc2)cc1 | 0 | -1 | 1 | 0 | 2
Cn1c(=O)c2c(nc(CN3CCN(Cc4ccccc4)CC3)n2CCN2CCOCC2)n(C)c1=O | 1 | 0 | -2 | -6 | -4

Screens (PubChem BioAssay)
